This is part of a sample that, as a whole, favours compounds with a hit. Of some 79,000 tested, about 15% had one in any assay. A number with no mark means an inactive call. Active and inactive are the calls of the source. Cut-off read from the data, not from the text of the source: active = growth inhibition above about 70%; inactive = the rest.

This note sets out measurements from PubChem BioAssay (NCI).

A short description of one assay: NCI Yeast Anticancer Drug Screen. Data for the mec2-1 strain (AID 157). The note with it: S. cerevisiae mec2-1 strain, at 100.0 µM, hits give high values. The gist of the method:
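Using mec2-1 yeast: add compound, measure growth, express inhibition versus vehicle-treated cultures.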
For `C/C(=N\NC(=S)SCc1ccccc1)c1ccccn1`, the growth inhibition is 92% (active).
The same measure, in the same setting: the same measure for `CC[C@@]1(O)C(=O)OCc2c1cc1n(c2=O)Cc2cc3c(N)cccc3nc2-1`: 30%.
The same measure, in the same setting: the same measure for `CN(C)c1ccc(Sc2ccc3nc(N)nc(N)c3c2)cc1`: 55%.
On the same count and under the same terms, the same measure for `CC(=O)OCCOCNC(=S)N/N=C(\C)c1cnccn1`: 75% (active).
For `COc1ccc(C2c3cc4c(cc3OC(C)(O)C2C)OCO4)c(OC)c1` (stereo not drawn), the growth inhibition was 94% (active).
Same read-out and setting: the same measure for `COc1cc(C2SCC(=O)N2c2ccc(-c3ccc(-n4c(-c5ccccc5)nc5ccccc5c4=O)cc3)cc2)cc(OC)c1OC` (stereo not drawn): -2%.
`COc1ccc(Br)c(C(=O)Sc2nnnn2-c2cccc(Cl)c2)c1`: the growth inhibition was 94% (active).
Still for that read-out and setting: the same measure for `O=C(NNc1ccnc2cc(Cl)ccc12)/C(=C\c1ccccc1Cl)NC(=O)c1ccccc1`: 14%.
Consider `CSC(=S)Nc1cccc(C)n1`, for which the growth inhibition was 34%.
Consider `O=C(/C=C\c1ccc(Cl)cc1Cl)c1cccs1`, for which the growth inhibition was 10%.
On the same count and under the same terms, the same measure for `COc1ccc(-c2cn(-c3ccc(I)cc3)c3ncnc(N)c23)cc1`: 1%; for `CN(C)c1ccc(C(C#N)=C(C#N)C#N)cc1`: 18%.
On the same count and under the same terms, the same measure for `COc1cc(/C=C2\CCc3ccccc3C2=O)cc(OC)c1OC`: 73% (active); for `CC(C)/C(Cl)=N\OC(=O)Nc1cccc(Cl)c1`: 1%; for `CC1(C)[C@@H]2CC[C@]1(C)[C@H](OC(=O)CSC#N)C2`: 97% (active).
On the same count and under the same terms, the same measure for `NNC(=O)CCc1ccc2ccc3ccccc3c2c1`: 50%; for `COc1ccc(/C(C)=N/OC(=O)c2c(-c3ccccc3Cl)noc2C)cc1CN1CCOCC1`: 50%; for `C=CC(C)(O)CCC1C(=C)C(O)CC2C(C)(C)CCCC12C` (stereo not drawn): 50%.
With `S=C(Nc1ccc(Cl)c(Cl)c1)SCc1ccc2c(c1)OCO2`, the growth inhibition is 97% (active).
Still for that read-out and setting: the same measure for `COc1cc(C2C3=C(COC3=O)Oc3cc4c(cc32)OCO4)ccc1O` (stereo not drawn): 33%; for `S=C(Nc1ccc(Cl)cc1)SC1CCCCC1`: 96% (active); for `Nc1nc(-c2cccnc2)cc(-c2cc(-c3cccnc3)nc(N)n2)n1`: -6%.
On the same count and under the same terms, the same measure for `COC1=CC(=O)C2C(C1=O)C(c1ccc(Cl)cc1)[C@@H]2C` (stereo partly drawn): 99% (active); for `c1ccc(-c2nc3cccnc3s2)cc1`: 20%; for `O=[N+]([O-])c1cc(CCl)ccc1CCl`: 98% (active).
Regarding `COc1ccc(/C=C2\SC(=S)N(/C=C/c3nc4ccccc4[nH]c3=O)C2=O)cc1OC`, the growth inhibition was 91% (active).
The same measure, in the same setting: the same measure for `CCCN(CCC)CC(O)c1cc(-c2ccc(Cl)cc2)nc2c(C)c(Cl)ccc12` (stereo not drawn): 96% (active); for `O=C(Nc1ccccc1)OCCc1ccc(Cl)c(Cl)c1`: 47%; for `CC(O)C(O)C(O)C(/C=N\Nc1ccccc1)=N/Nc1ccccc1` (stereo not drawn): 98% (active).
`C#CCCCc1ccccc1`: the growth inhibition is 98% (active).
On to `CC(=O)Cc1ccc[cH-]1.[Fe+2].c1cc[cH-]c1`, for which the growth inhibition was 18%.
For the compound `Cc1cc(I)ccc1N`, the growth inhibition is 92% (active).
As to `FC(F)(F)c1cc(NC(=S)N2c3ccccc3-n3cccc3C2c2cccnc2)cc(C(F)(F)F)c1` (stereo not drawn), the growth inhibition was -1%.
On the same count and under the same terms, the same measure for `CC(C)(CN1CCCCC1)C(=O)CC(SCCS(=O)(=O)O)c1ccc(Br)cc1` (stereo not drawn): 36%; for `C[Si](C)(C)CNC(=O)OCc1ccccc1`: 11%; for `CC(C(=O)N1C(=O)N(C(=O)[C@H](C)C(O)c2ccccc2)[C@H](c2ccccc2)[C@H]1c1ccccc1)[C@@H](O)c1ccccc1` (stereo partly drawn): 55%.
Still for that read-out and setting: the same measure for `Oc1cccc2c(Cl)ccnc12`: 99% (active).
Still for that read-out and setting: the same measure for `O=C1C=CC(=C(c2ccccc2)c2ccccc2)c2ccccc21`: 2%; for `S=C(S)NN1CCOCC1`: 35%.

A further assay can be described thus: NCI Yeast Anticancer Drug Screen. Data for the rad14 strain (AID 159).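 Note: 0% = growth of vehicle-treated control cultures.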 The note with it: S. cerevisiae rad14 strain growth inhibition; at 1.2 µM; hits give high values. The gist of the method:
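Here, inhibition of yeast growth was measured after compound exposure, using a strain with a genetic defect in DNA damage repair and vehicle-treated cultures as the reference.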
As to `C/C(=N\NC(=S)SCc1ccccc1)c1ccccn1`, the growth inhibition was -10%.
Still for that read-out and setting: the same measure for `CC[C@@]1(O)C(=O)OCc2c1cc1n(c2=O)Cc2cc3c(N)cccc3nc2-1`: -20%; for `CN(C)c1ccc(Sc2ccc3nc(N)nc(N)c3c2)cc1`: -15%; for `CC(=O)OCCOCNC(=S)N/N=C(\C)c1cnccn1`: -8%.
On the same count and under the same terms, the same measure for `COc1ccc(C2c3cc4c(cc3OC(C)(O)C2C)OCO4)c(OC)c1` (stereo not drawn): -3%.
On the same count and under the same terms, the same measure for `COc1cc(C2SCC(=O)N2c2ccc(-c3ccc(-n4c(-c5ccccc5)nc5ccccc5c4=O)cc3)cc2)cc(OC)c1OC` (stereo not drawn): 0%; for `COc1ccc(Br)c(C(=O)Sc2nnnn2-c2cccc(Cl)c2)c1`: -8%; for `O=C(NNc1ccnc2cc(Cl)ccc12)/C(=C\c1ccccc1Cl)NC(=O)c1ccccc1`: -2%.
Regarding `CSC(=S)Nc1cccc(C)n1`, the growth inhibition is -19%.
On the same count and under the same terms, the same measure for `O=C(/C=C\c1ccc(Cl)cc1Cl)c1cccs1`: -2%; for `COc1ccc(-c2cn(-c3ccc(I)cc3)c3ncnc(N)c23)cc1`: -5%.
On the same count and under the same terms, the same measure for `CN(C)c1ccc(C(C#N)=C(C#N)C#N)cc1`: 3%; for `COc1cc(/C=C2\CCc3ccccc3C2=O)cc(OC)c1OC`: -10%.
The same measure, in the same setting: the same measure for `CC(C)/C(Cl)=N\OC(=O)Nc1cccc(Cl)c1`: 0%; for `CC1(C)[C@@H]2CC[C@]1(C)[C@H](OC(=O)CSC#N)C2`: -2%; for `NNC(=O)CCc1ccc2ccc3ccccc3c2c1`: -4%.
`COc1ccc(/C(C)=N/OC(=O)c2c(-c3ccccc3Cl)noc2C)cc1CN1CCOCC1`: the growth inhibition is -8%.
The same measure, in the same setting: the same measure for `C=CC(C)(O)CCC1C(=C)C(O)CC2C(C)(C)CCCC12C` (stereo not drawn): -7%; for `S=C(Nc1ccc(Cl)c(Cl)c1)SCc1ccc2c(c1)OCO2`: 4%.
As to `COc1cc(C2C3=C(COC3=O)Oc3cc4c(cc32)OCO4)ccc1O` (stereo not drawn), the growth inhibition is 1%.
Still for that read-out and setting: the same measure for `S=C(Nc1ccc(Cl)cc1)SC1CCCCC1`: -24%; for `Nc1nc(-c2cccnc2)cc(-c2cc(-c3cccnc3)nc(N)n2)n1`: -1%.
Still for that read-out and setting: the same measure for `COC1=CC(=O)C2C(C1=O)C(c1ccc(Cl)cc1)[C@@H]2C` (stereo partly drawn): -3%; for `c1ccc(-c2nc3cccnc3s2)cc1`: -3%; for `O=[N+]([O-])c1cc(CCl)ccc1CCl`: 8%.
For `COc1ccc(/C=C2\SC(=S)N(/C=C/c3nc4ccccc4[nH]c3=O)C2=O)cc1OC`, the growth inhibition was 3%.
On the same count and under the same terms, the same measure for `CCCN(CCC)CC(O)c1cc(-c2ccc(Cl)cc2)nc2c(C)c(Cl)ccc12` (stereo not drawn): -2%.
Same read-out and setting: the same measure for `O=C(Nc1ccccc1)OCCc1ccc(Cl)c(Cl)c1`: -5%; for `CC(O)C(O)C(O)C(/C=N\Nc1ccccc1)=N/Nc1ccccc1` (stereo not drawn): -2%.
The same measure, in the same setting: the same measure for `C#CCCCc1ccccc1`: -36%; for `CC(=O)Cc1ccc[cH-]1.[Fe+2].c1cc[cH-]c1`: 0%.
For the compound `Cc1cc(I)ccc1N`, the growth inhibition was 1%.
On the same count and under the same terms, the same measure for `FC(F)(F)c1cc(NC(=S)N2c3ccccc3-n3cccc3C2c2cccnc2)cc(C(F)(F)F)c1` (stereo not drawn): 2%; for `CC(C)(CN1CCCCC1)C(=O)CC(SCCS(=O)(=O)O)c1ccc(Br)cc1` (stereo not drawn): 6%.
On the same count and under the same terms, the same measure for `C[Si](C)(C)CNC(=O)OCc1ccccc1`: -1%; for `CC(C(=O)N1C(=O)N(C(=O)[C@H](C)C(O)c2ccccc2)[C@H](c2ccccc2)[C@H]1c1ccccc1)[C@@H](O)c1ccccc1` (stereo partly drawn): -7%; for `Oc1cccc2c(Cl)ccnc12`: 37%.
On the same count and under the same terms, the same measure for `O=C1C=CC(=C(c2ccccc2)c2ccccc2)c2ccccc21`: 5%.
On to `S=C(S)NN1CCOCC1`, for which the growth inhibition was 33%.
